Reference: PubChem BioAssay AID493056 (National Center for Advancing Translational Sciences (NCATS), 2011)
The campaign covered roughly 360,000 compounds. About 2,400 (0.67%) were called active. The list comes from a sample in which actives are over-represented; it also holds similar structures and randomly drawn compounds. Values without a mark were called inactive. Rule as the data show it: active = enhancement above about 30%; inactive = the rest.

The compounds below were run against Thyrotropin-releasing hormone receptor (Homo sapiens) (UniProt P34981) (assay: qHTS for Small Molecule Agonists and Allosteric Enhancers of Human TRH Receptor: Primary Screen for Enhancers). Details: TRHR cells, fluo-8 calcium fluorescence, EC20 TRH enhancement; at 2 µM; hits give high values.
Thyrotropin-releasing hormone receptor (Homo sapiens), sequence (P34981 whole entry, looked up): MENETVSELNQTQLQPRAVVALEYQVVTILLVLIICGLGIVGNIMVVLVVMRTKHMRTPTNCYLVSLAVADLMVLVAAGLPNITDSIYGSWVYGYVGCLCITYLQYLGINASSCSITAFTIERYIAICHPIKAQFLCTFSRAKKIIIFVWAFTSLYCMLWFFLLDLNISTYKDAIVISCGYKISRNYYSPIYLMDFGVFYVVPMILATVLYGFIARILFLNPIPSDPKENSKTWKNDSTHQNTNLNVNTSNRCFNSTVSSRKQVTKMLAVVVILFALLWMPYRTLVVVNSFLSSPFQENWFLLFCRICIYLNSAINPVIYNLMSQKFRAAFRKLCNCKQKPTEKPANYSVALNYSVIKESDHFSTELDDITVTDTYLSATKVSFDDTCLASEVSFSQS
How it was run: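 Enhancer read-out: after compound pinning and an initial kinetic agonist-mode read, an EC20 of TRH (10 nM final) was injected and fluo-8 calcium signal (Ex 480/Em 530) followed at 1 s/cycle for 100 cycles in TRHR-expressing cells.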
Also: 0% is about no effect.

SMILES	enhancement
CC1(C)Cc2c(C#N)c(SCc3nc4ccccc4[nH]3)nc(N3CCOCC3)c2CO1	34.4% (active)
Cc1ccc2nc(CN3CCN(S(=O)(=O)c4ccc(C)c(C)c4)CC3)oc2c1	0.582%
CCn1c2ccccc2c2nnc(SCC(=O)O)nc21	-1.5%
COc1cccc(-n2cc(C(=O)NCc3cccc(Cl)c3)c3ccccc3c2=O)c1	-3.45%
CCN1CCN(C(=O)C2(NC(=O)Nc3cccc(F)c3)CCCCC2)CC1	1.28%
COc1ccc(CNC(=O)C2=Cc3cccc(OC)c3OC2)cc1OC	-3.7%
Cc1cc(C)cc(NC(=O)Cn2nc(N3CCN(c4ccccc4)CC3)ccc2=O)c1	-3.13%
CCc1ccc(NC(=O)CSc2nc3c([nH]c4ccccc43)c(=O)n2-c2cccc(OC)c2)cc1	2.51%
NC(=O)CSc1nc2c(oc3ccccc32)c(=O)n1Cc1ccccc1	-1.53%
CCCOc1ccc(Cc2c(O)nc(N)[nH]c2=O)cc1C	5.99%
COCC(C)NS(=O)(=O)c1ccc(N2CCCCS2(=O)=O)cc1 (stereo not given)	6.76%
CCCC(=O)Nc1ccc(NC(=O)c2sc3ccccc3c2Cl)cc1	-1.06%
CN(C)c1ccnc(Oc2ccc(F)cc2)c1C#N	4.36%
CC(=O)c1cccc(NC(=O)CSc2nc3c(c(=O)[nH]2)CCC3)c1	-3.58%
CCc1nn(CC(=O)N2CCN(c3ccc(Cl)cc3)CC2)c(=O)c2cc3occc3n12	3.41%
Cc1ccc(C)c(NC(=O)CCC(=O)NNC(=O)c2cccs2)c1	30% (active)
CCOc1cc(-c2nnc(SCC(=O)NC3CCCCC3)nc2-c2ccc(OC)c(OCC)c2)ccc1OC	-3.44%
COc1ccccc1N1CCN(c2ccc(=O)n(CC(=O)NCc3ccc(OC(C)C)cc3)n2)CC1	2.06%
Cc1ccccc1OCc1nc2c3cnn(-c4ccccc4F)c3ncn2n1	8.56%
Cc1cccc(CC(=O)Nc2cccc(-c3cn4cccnc4n3)c2)c1	-2.19%
O=C(NCCS(=O)(=O)N1CCN(c2ccc(F)cc2)CC1)c1ccccc1Br	1.15%
O=C(COc1ccc(S(=O)(=O)N2CCCCC2)cc1)NCc1ccccn1	36.9% (active)
COc1ccc(-c2csc(Nc3ccccn3)n2)cc1	34.5% (active)
COc1ccc(NC(=O)CSc2ncnc3[nH]ncc23)cc1	3.87%
Cc1cn(C)c(CC(=O)NCc2ccccc2)c1C(=O)O	-2.62%
CCCCn1c(N)c(N(CCOC)C(=O)c2cccc(S(=O)(=O)N(C)c3ccccc3)c2)c(=O)[nH]c1=O	-3.31%
O=C(CNC(=O)c1ccco1)OCC(=O)c1ccccc1	14.7%
Cc1ccc(NC(=O)c2cn3c4c(ccc(Cl)c4c2=O)OC(C)C3)cc1C (stereo not given)	6.65%

SMILES	enhancement
Cc1ccc(NC(=O)CSc2nc3c([nH]c4ccccc43)c(=O)n2-c2ccccc2)cc1Cl	-2.92%
CCCC(=O)C1=C(N(C)c2ccccc2)CC(C)(C)C(C(=O)OC)C1=O (stereo not given)	36.8% (active)
O=C(COC(=O)c1ccccc1Br)Nc1nnc(-c2ccccc2)o1	32.2% (active)
Cn1c(SCC(=O)N2CCCc3ccccc32)ncc(C(=O)Nc2ccc(F)cc2)c1=O	7.76%
CCOC(=O)C1CCC(CN(Cc2ccc(OC)cc2)S(=O)(=O)c2ccc(F)c(C(=O)Nc3cc(C)ccc3C)c2)CC1 (stereo not given)	-3.18%
CC1=CC(C)(C)N(C(=O)CSc2nnc(-c3ccccc3)o2)c2ccc(C)cc21	35.8% (active)
COc1ccc(C2(O)C(=O)Nc3ccccc32)cc1 (stereo not given)	-4.9%
O=c1c2ccccc2n(Cc2cccc(Cl)c2)c(=O)n1Cc1ccccc1	1.58%
O=C(NCCCNCc1ccccc1)c1ccc(/C=N/O)nc1	15.9%
CCOC(=O)c1ccc(NC(=O)c2ncn(-c3ccccc3)n2)cc1	-1.95%
Cc1ccccc1-n1nc(C)c2cc(C(=O)NC3CC3)sc21	-3%
O=C(NC1CCCCC1)c1ccc(Cn2c(SCc3ccccc3)nc3cccnc32)cc1	7.91%
Cc1sc(NC(=O)C2=COCCO2)c(C#N)c1C	2.25%
COC(=O)c1cnc(N2CCN(c3ccccc3OC)CC2)c2ccccc12	-10.4%
CCOc1ccc(NC(=O)c2cc3c(=O)n(Cc4cccs4)ccc3nc2C)cc1	2.83%
COc1ccccc1C(=O)N(Cc1ccc(C)o1)C1CCS(=O)(=O)C1 (stereo not given)	0.844%
Cc1ccc(NC(=O)CCCn2c(=O)c3cccn3c3ccccc32)cc1Cl	1.3%
Cc1cc2c(s1)c1cnn(Cc3cc(F)c(Cl)cc3Cl)c(=O)c1n2C	-6.51%
CCC(C)NC(=O)Cn1c(=O)n(-c2ccc(Cl)cc2)c(=O)c2c3c(sc21)CCCC3 (stereo not given)	2.95%
COc1ccc(Cc2n[nH]c(=S)n2NC(=O)Nc2ccc(C)cc2)cc1	-6.6%
COc1ccc(CN2CCN(C(=O)CCC(=O)Nc3nnc(C(C)C)s3)CC2)cc1F	-5.21%
CCCc1cc(=O)[nH]c(SCC(=O)c2c(N)n(CC(C)C)c(=O)n(C)c2=O)n1	38.3% (active)
O=C(NC1C2CC3CC(C2)CC1C3)c1ccc(N2CCNCC2)c([N+](=O)[O-])c1 (stereo not given)	2.28%
CCn1nc(C)c(CNC(=O)C2CCC(=O)N(Cc3cccc(F)c3)C2)c1C (stereo not given)	31.7% (active)
O=C(CNC(=O)Cc1ccccc1)NCC(=O)OCC(=O)c1ccccc1Cl	-4.65%
CCCNC(=O)c1ccc(N2CCC3(CC2)CC(c2cccc(Br)c2)=NO3)c(NC(=O)c2ccco2)c1	35.5% (active)
COC(=O)c1ccc(CNC(=O)C2CCC(=O)N(Cc3cccc(F)c3)C2)cc1 (stereo not given)	-7.88%
